Source: PubChem (Sanford-Burnham Center for Chemical Genomics)
Peg3 prom inh-1 = Peg3 promoter activity inhibition; HeLa PEG-Prom luciferase reporter, luminescence, overnight; 1.7% of 360,000 active; AID 588405; inhibition, % at 20 µM;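 active means inhibition of at least 50% at 20 µM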
KKLEB tox = CF airway cell cytotoxicity counter-screen; KKLEB CF airway cells viability, ATPlite luminescence, overnight; active compounds read low; cells stimulated with P. aeruginosa culture filtrate; activity change (cytotoxicity), % at 5 µM; 0.36% of 360,000 active; AID 602141;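 active means corrected activity change at or below -50% at 5 µM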
TWEAK-Fn14 inh = blocks TWEAK-Fn14 interaction in a reporter cell assay. 2% of 360,000 active. inhibition, % at 10 µM. TWEAK-stimulated Fn14 reporter cells, luciferase luminescence, 8 h; in the data active means inhibition above about 50%
HIF-2a inh = HIF-2a inhibition; 786-0 RCC cells HIF-2a reporter, luciferase luminescence, overnight; inhibition, % at 18.8 µM; 0.72% of 360,000 active; AID 624352;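 active means inhibition of the luminescence signal of 40% or more relative to plate controls, in a single-dose primary screen at 18.75 µM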
CF NFkB inh = cystic fibrosis NF-kB activation inhibition; KKLEB NF-kB-GFP reporter, PAF-induced, GFP fluorescence overnight; inhibition, % at 5 µM; 0.86% of 360,000 active;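 active means at least 50% inhibition at 5 µM, scaled per plate between neutral and stimulator controls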;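 further: PAF is a Pseudomonas aeruginosa culture filtrate used as stimulus; plate controls were PAF-stimulated DMSO wells for no effect and unstimulated DMSO wells for full effect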
TROY NFkB inh = inhibitors of TROY-dependent NF-kB signaling. Q293 LMP1-TROYcd NF-kB luciferase reporter, 4 h. inhibition, % at 10 µM. 0.98% of 360,000 active;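 active means compounds whose plate-normalised and pattern-corrected inhibition of the luciferase reporter signal at the single screening dose is 50% or more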
Peg3 prom inh-2 = Peg3 promoter inhibition confirmation; HeLa PEG-Prom luciferase reporter, luminescence, overnight; inhibition, % at 20 µM; AID 602417; shares compounds with Peg3 prom inh-1; 84% of 1,300 active;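 active means at 20 µM dose, 40% or more inhibition averaged across four replicates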
CF NFkB inh conf = CF NF-kB inhibition confirmation, single concentration | shares compounds with CF NFkB inh | KKLEB CF airway cells, PAF-induced NF-kB-GFP fluorescence, overnight | inhibition, % at 5 µM | 64% of 1,300 active; in the data active means inhibition above about 40%;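 further: stimulus PAF is a Pseudomonas aeruginosa filtrate and not platelet activating factor; plate controls were DMSO wells with stimulus for no effect and unstimulated DMSO wells for full effect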
Mdm2-MdmX confirm = Mdm2/MdmX (human) interaction inhibition, confirmed; shares compounds with HIF-2a inh; SaOS-2 split-luciferase Mdm2/MdmX complementation, luminescence; inhibition, % at 8 µM; 99% of 740 active;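 active means mean inhibition of the luminescence signal across two replicates at or above 26 percent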
HIF-2a inh conf = HIF-2a inhibition, single concentration confirmation; 56% of 1,800 active; inhibition, % at 18.8 µM; 786-0 RCC cells, HIF-2a luciferase reporter luminescence, overnight; AID 651580; shares compounds with HIF-2a inh;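 active means mean inhibition across four replicates of at least 40 percent at the single tested concentration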
HIF-1a cs = inhibits HIF-1a reporter, a counter-screen for HIF-2a inhibitors. shares compounds with HIF-2a inh. MiaPaCa-2 HIF-1a luciferase reporter, desferoxamine, overnight. 72% of 1,800 active. inhibition, % at 18.8 µM;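 active means mean inhibition of the reporter signal across four replicates at the single tested dose of 50% or more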
Starred values were filed as active, the others as inactive; / = no result shown. Most compounds without a hit are left out; they make up all but 4% or so of the library.

SMILES	Peg3 prom inh-1	KKLEB tox	TWEAK-Fn14 inh	HIF-2a inh	CF NFkB inh	TROY NFkB inh	Peg3 prom inh-2	others
O=C(c1ccc(S(=O)(=O)c2ccc(F)cc2)c([N+](=O)[O-])c1)N1CCCCCC1	17.7	-20.8	76.5*	52.9*	54.3*	42.9	/	CF NFkB inh conf=38.8;HIF-2a inh conf=3.3;HIF-1a cs=49.1
COc1ccc(-c2cc(-c3ccc(F)cc3)nc(N3CCN(C)CC3)n2)cc1	79.8*	-34.8	-1.0	52.1*	-18.7	-15.3	58.1*	HIF-2a inh conf=1.1;HIF-1a cs=70.5*
COc1ccc(S(=O)(=O)N2CCCCC2)cc1NC(=O)c1ccc([N+](=O)[O-])o1	41.7	-0.6	27.6	53.4*	74.8*	-9.9	/	CF NFkB inh conf=-9.2;HIF-2a inh conf=8.9;HIF-1a cs=76.5*
COc1cccc(-c2sc3ccccc3c2-c2ccc(OCCN(C)C)cc2)c1	94.5*	-38.8	-9.2	78.8*	49.0	23.0	98.6*	HIF-2a inh conf=18.6;HIF-1a cs=106.7*
COc1ccc(-c2nc3cnccn3c2NCc2ccccc2)cc1SC1CCCCC1	47.1	3.8	5.5	2.9	-0.4	-5.2	/
Cn1nnnc1Sc1ncnc2scc(-c3ccc(C#N)cc3)c12	102.9*	-48.0	82.8*	90.5*	77.1*	46.3	/	CF NFkB inh conf=2.9;Mdm2-MdmX confirm=103.0*;HIF-2a inh conf=94.3*;HIF-1a cs=107.2*
CCCC(=O)NC(c1ccc(C)cc1)c1ccc2cccnc2c1O (configuration not stated)	63.0*	7.1	-4.6	11.3	-2.9	19.2	66.8*	Mdm2-MdmX confirm=89.2*
COc1cc2c(cc1OC)C(c1cc3cc4c(cc3[nH]c1=O)OCO4)N(C(=O)C1CC1)CC2 (configuration not stated)	18.7	4.4	-23.1	2.5	-0.2	-9.1	/
O=C(Nc1ccc2c(c1)OCO2)c1cc(-c2cccc(O)c2)on1	-326.3	8.5	10.1	-336.6	-42.8	-82.0	/
Cc1cccc(/C=C(\c2nc3ccccc3[nH]2)S(=O)(=O)c2ccccc2)c1	112.4*	-25.3	74.8*	88.2*	54.6*	10.0	/	CF NFkB inh conf=-178.8;HIF-2a inh conf=91.9*;HIF-1a cs=104.8*
c1cc2c(cc1C1=NNC(=NC3CC3)SC1)OCCO2	92.8*	-32.2	104.0*	85.8*	-3.2	88.6*	90.9*	Mdm2-MdmX confirm=95.2*;HIF-2a inh conf=93.7*;HIF-1a cs=96.9*
COc1ccc(CNC(=O)c2nc(S(=O)(=O)Cc3ccccc3)ncc2Cl)cc1	104.2*	-20.5	72.8*	90.7*	89.5*	59.2*	/	CF NFkB inh conf=70.8*;HIF-2a inh conf=63.0*;HIF-1a cs=35.5
O=C(CCCOc1ccc(Cl)cc1Cl)N/N=C/c1ccccc1	6.5	-5.6	-13.0	-1.4	-5.6	-9.4	/
COc1ccc([C@H]2CC(=O)C[C@@H](CCn3ccnn3)O2)cc1	/	/	2.7	-3.5	/	4.6	/
O=C(Nc1ccc(N2CCCCCC2)cc1)c1ccccc1Cl	-190.5	-15.8	-48.8	-297.0	17.3	1.0	/
CSc1nc(O)c(C(c2ccc(C)cc2)c2c(O)nc(SC)[nH]c2=O)c(=O)[nH]1	9.1	9.5	5.8	10.5	-12.8	8.8	/
CCOC(=O)c1cnc(Nc2nc3ccccc3o2)nc1C	79.0*	-24.3	93.5*	74.2*	-13.0	56.1*	68.6*	HIF-2a inh conf=81.2*;HIF-1a cs=71.1*
Cc1cc(C(=O)CN2C(=O)c3ccccc3S2(=O)=O)c(C)n1CC1CCCO1 (configuration not stated)	96.0*	-7.5	106.2*	91.9*	-14.5	44.9	92.6*	HIF-2a inh conf=98.3*;HIF-1a cs=103.7*
CCCCn1c(N)c(N(CC(C)C)C(=O)c2cccc(S(=O)(=O)N3CCCCC3)c2)c(=O)[nH]c1=O	5.4	12.7	4.7	12.4	-4.5	-1.6	/
CC(=O)NC(c1ccc(Cl)cc1Cl)c1ccc2cccnc2c1O (configuration not stated)	56.2*	6.7	9.1	25.1	-11.9	28.5	59.0*	Mdm2-MdmX confirm=86.0*
C=CCOc1ccc(C[C@H](N)C(=O)NC[C@H]2O[C@@H](n3cnc4c(N)ncnc43)[C@H](O)[C@@H]2O)cc1	-8.8	7.3	-8.8	-0.6	-5.5	-6.8	/
